The text below walks through data of PubChem BioAssay (Tox21).

Inconclusive results are not listed. Values without a mark were called inactive. Calls follow the shape of the full dose curve.
% is scaled to controls: 0 for no effect and ±100 for the full control effect.

A short description of this assay: qHTS assay to identify small molecule agonists or antagonists of the thyroid stimulating hormone receptor (TSHR) signaling pathway - wild type cell line counter screen (AID 1259384). The following applies: HEK293 wild type, cAMP HTRF counter-screen; series mostly up to 92.4 µM; cAMP activity change: at the top concentration. The source says:
U.S. Tox21 Program National Center for Advancing Translational Sciences [NCATS] NIH Chemical Genomics Center [NCGC] U.S. Environmental Protection Agency [EPA] National Institutes of Environmental Health Sciences [NIEHS] National Toxicology Program [NTP] U.S. Food and Drug Administration [FDA] Tox21 Assay Overview: TSHR is the receptor for thyrotropin (thyroid stimulating hormone or TSH), a member of the glycoprotein hormone family. TSH is released by the anterior pituitary gland and is the main regulator of thyroid gland growth and development. Upon binding circulating thyrotropin, a G-protein signal cascade activates adenylyl cyclase and […] cAMP concentration is increased. cAMP is a key second messenger involved extensively in cellular signal transduction pathways associated with the majority of G-protein coupled receptors (GPCRs). The activation of these GPCRs by neurotransmitters, lipids, nucleotides, peptides and hormones results in the activation or the inhibition of plasma membrane-bound adenylate cyclase through heterotrimeric G-proteins. A cell-based TSHR-Hek293 assay can be used to identify TSHR agonists. To eliminate the false positive compounds identified from screening a cell-based TSHR-Hek293 cell line, cAMP assay in a wild type Hek293 cells was used as a counter screening.
Tox21 Assay Protocol Summary: Hek293 cells (wild type) were dispensed at 800 cells/4 uL/well in 1536-well white plates using a Multidrop dispenser. After the assay plates were incubated at a 37 C/5% CO2 incubator for 18 hrs, 23 nL of compounds dissolved in DMSO, positive controls or DMSO only was transferred to the assay plate by a pin tool, followed by 1 ul medium containing Ro20-1724. After 30 min of incubation at room temperature, 2.5 ul/well of cAMP-d2 and 2.5 ul/well of anti-cAMP-cryptate were added respectively into the assay plates using a Flying Reagent Dispenser. The plates were incubated at room temperature for 1 hr. The fluorescence intensity in the plates was measured using an Envision plate reader. Each test compound was measured at 15 concentrations and in triplicates.
(In qHTS, concentration-response curves come from the screen itself.)
As for `CNC1CCCN(c2c(F)cc3c(=O)c(C(=O)O)cn(C4CC4)c3c2OC)C1` (stereo not given), the “cAMP activity change” value was -10.8% [at 42.5 µM, hits give high values].

Turning to `CC(C)C1CCC(C(=O)N[C@H](Cc2ccccc2)C(=O)O)CC1` (stereo not given in full), the “cAMP activity change” value was 1.64% [at 42.5 µM, hits give high values].

Consider `CC(C)(C(=O)c1cccnc1)c1cccnc1`, for which the “cAMP activity change” value was 4.4% [at 42.5 µM, hits give high values].

As for `COC(=O)c1sccc1S(N)(=O)=O`, the “cAMP activity change” value is 0.11%. On to `Nc1ccc(S(=O)(=O)NCc2ccccc2)cc1`, for which the “cAMP activity change” value is 0.6% [at 42.5 µM, hits give high values].

Consider `SCCc1cnccn1`, for which the “cAMP activity change” value was -0.876%. Take `O=C(NC(Cc1cc(=O)[nH]c2ccccc12)C(=O)O)c1ccc(Cl)cc1` (stereo not given): the “cAMP activity change” value was 4.4% [at 42.5 µM, hits give high values]. For the molecule `CC(C)c1ccc(C(=O)N=C(N)N)cc1S(C)(=O)=O`, the “cAMP activity change” value is 2.4% [at 42.5 µM, hits give high values]. With `COC(=O)CC(C(C)=O)C(=O)OC` (stereo not given) the figure was -3.27%. On to `CC(=O)OCCC(C)CC(C)(C)C` (stereo not given), for which the “cAMP activity change” value was 0.0546%. With `Cc1ccc(NC(=O)N(C)C)cc1NC(=O)N(C)C` the figure was -0.56%.

On to `COC(C)(C)OC`, for which the “cAMP activity change” value was -2.22%.

As to `CCCCOC(=O)CCCCC(=O)OCCCC`, the “cAMP activity change” value was 1.41%. Then `C=CCOC(=O)COCCC(C)C`, with 1.08%; and `Cc1cc(CCC(=O)OCCOCCOCCOC(=O)CCc2cc(C)c(O)c(C(C)(C)C)c2)cc(C(C)(C)C)c1O`, with 5.46%; and `c1ccc(CCCc2ccncc2)cc1`, with -1.92%. On to `CC1=CC[C@@]23C[C@@H]1C(C)(C)[C@@H]2CC[C@H]3C`, for which the “cAMP activity change” value is -1.21%. Turning to `O=C(Oc1ccccc1)c1ccc2ccccc2c1O`, the “cAMP activity change” value is 5.91%. Then `CC(=O)OCC1=C(C(=O)O)N2C(=O)[C@@H](NC(=O)CSc3ccncc3)[C@H]2SC1`, with 4.07% [at 42.5 µM, hits give high values]; and `O=C(Nc1ccc(C(=O)O)c(O)c1)c1ccccc1`, with 1.8% [at 42.5 µM, hits give high values]; and `Cc1ccc(Nc2c(F)cccc2Cl)c(CC(=O)O)c1`, with 0.931% [at 42.5 µM, hits give high values]. Take `O=C1OC(=O)c2c(Br)c(Br)c(Br)c(Br)c21`: the “cAMP activity change” value is 1.29%. For the molecule `Nc1ccc(N=Nc2ccc(N)cc2)cc1`, the “cAMP activity change” value was -4.61% [at 42.5 µM, hits give high values].

In the case of `O=C(O)c1cc(Cl)cc(Cl)c1O`, the “cAMP activity change” value is -0.369%. `COc1ccc(-n2nc(C(F)F)cc2-c2ccc(S(C)=O)cc2)cc1` (stereo not given): the “cAMP activity change” value was 1.11%. `CC1=CC[C@@H]2C[C@H]1C2(C)C`: the cAMP activity change was -1.96% [at 18.9 µM, hits give high values]. As to `CCCCCCCCCCCCCOC(=O)CCSCCC(=O)OCCCCCCCCCCCCC`, the cAMP activity change was -3.33% [at 18.9 µM, hits give high values]. Then `CC(CCc1ccc(O)cc1)NCCc1ccc(O)c(O)c1` (stereo not given), with 2.29% [at 42.5 µM, hits give high values]; and `CCOC(=O)c1ccc(NC(=O)CN2CCCCC2)cc1`, with 1.95% [at 42.5 µM, hits give high values]; and `COc1cc(C(C)=O)ccc1OCCCN1CCC(c2noc3cc(F)ccc23)CC1`, with -2.59% [at 42.5 µM, hits give high values]. As to `O=C(O)c1cccc(Oc2ccccc2)c1`, the “cAMP activity change” value is -1.71%. Then `O=CNNC=O`, with 4.99%. With `CC[C@@H](CO)NCCN[C@@H](CC)CO` the figure was -0.039% [at 42.5 µM, hits give high values]; with `O=C(NS(=O)(=O)/C=C/c1ccccc1)c1ccc(F)cc1Cl`, 3.65%; with `Cc1ccc2c(c1[N+](=O)[O-])C(=O)c1ccccc1C2=O`, -1.9% [at 42.5 µM, hits give high values]. `CCCCCCC(CO)CCCC` (stereo not given): the “cAMP activity change” value is 1.24%. Then `O=C1CC[C@@H](C(=O)O)N1`, with -1.95% [at 42.5 µM, hits give high values]; and `CC(=O)Oc1cccc(O)c1`, with 9% [at 42.5 µM, hits give high values]; and `C1CCCCC1`, with -1.31%. Then `CCC(CO)(CO)[N+](=O)[O-]`, with -1.22%.
